24 molecules from PubChem BioAssay (Tox21) can be followed below.

Records with an inconclusive call do not appear. A call without a number means that no potency is given here. Unmarked numbers belong to inactive results. Activity calls are given as the source filed them. Calls follow the shape of the dose curve; as a rule, active = well fitted activation curve with a large enough effect in the repeat runs; inconclusive = weak or mixed curves; inactive = flat fitted curve, though single readings scatter.

This experiment is described as follows: A CellTox Green Cytotoxicity Assay to monitor cytotoxicity in HEK293 cells - 40 hour (AID 1224871). Also: nearly all actives have a fitted effect of over 45% in size. The note with it: CellTox Green fluorescence; series mostly up to 76.8 µM; cytotoxicity increase: at the top concentration. The procedure, abridged:
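Each value comes from one timepoint of a single continuous run in which HEK293 cells with CellTox Green were exposed to compound for up to 40 h at 37 C, dye fluorescence rising with cell death.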
With `CC1=CCC(C(C)(C)O)CC1` (centres undefined), the “cytotoxicity increase” value was 1.85%. Regarding `Nc1ncn([C@@H]2O[C@H](CO)[C@@H](O)[C@H]2O)c(=O)n1`, the Potency entry was “inactive”.

With `CCOC(=O)C(C#N)=C(c1ccccc1)c1ccccc1`, the “cytotoxicity increase” value was -7.49% [at 35.3 µM]. Turning to `CCC(C)(O)CCCC(C)C` (centres undefined), the Potency result is “inactive”. As for `CCCCNS(=O)(=O)c1ccccc1`, the Potency result was “inactive”. The same measure, in the same setting: the same measure for `CC(C)CC(C)(O)C#CC(C)(O)CC(C)C` (centres undefined): “inactive”; for `c1ccc2c(c1)c1cccc3ccc4cccc2c4c31`: “inactive”; for `O=C(/C=C/c1ccccc1)OCc1ccccc1`: “inactive”.

Consider `CC(C)(C)NC(=O)[C@H]1CC[C@H]2[C@@H]3CC[C@H]4NC(=O)C=C[C@]4(C)[C@H]3CC[C@]12C`, for which the Potency result was “inactive”.

In the case of `CCCc1c(OCCCCc2nn[nH]n2)ccc(C(C)=O)c1O`, the Potency result is “inactive”. As for `CCCCCCCCCCCO`, the “cytotoxicity increase” value was 22.5%. `COc1ccc(OC)c(C(O)CNC(=O)CN)c1` (centres undefined): the Potency result is “inactive”.

As for `COC(=O)Nc1nc2ccc(S(=O)c3ccccc3)cc2[nH]1` (centres undefined), the “cytotoxicity increase” value was 0.565%.

For the molecule `Cc1ncc[nH]1`, the Potency entry was “inactive”. In the case of `Cc1ccc(C(=O)c2cc(O)c(O)c([N+](=O)[O-])c2)cc1`, the “cytotoxicity increase” value is 0.793%. Turning to `CN1C(C(=O)Nc2ccccn2)=C(O)c2ccccc2S1(=O)=O`, the Potency entry was “inactive”. On the same count and under the same terms, the same measure for `Cc1c(OCC(F)(F)F)ccnc1CS(=O)c1nc2ccccc2[nH]1` (centres undefined): “inactive”.

As for `Nc1ccc(Nc2ccccc2)cc1`, the Potency result is “inactive”. The same measure, in the same setting: the result for `COc1cc([C@@H]2c3cc4c(cc3[C@H](O)[C@H]3COC(=O)[C@H]23)OCO4)cc(OC)c1OC` reads “inactive”; that for `CC(C)OC=O`, “inactive”; that for `OC(CCl)CCl`, “inactive”. On the same count and under the same terms, the result for `CC(C)OB(OC(C)C)OC(C)C` reads “inactive”; that for `C[Si](C)(C)O[Si](C)(C)C`, “inactive”; that for `c1cc(-c2ccncc2)ccn1`, “inactive”.
